# Where “and” joins values, the source holds several entries; their conditions need not be identical. Equal entries are not always repeated. Where two headings read alike, the source gives them in different places.
# Experiments:
# HUNK = settings: concentration: 1 μM, replicates: in singlicate; n = 1
# ICK = settings: n = 1
# IGF1R = settings: n = 1
# IKK-alpha = system: T1, IKK-alpha; settings: n = 1
# T1 construct: gene CHUK
# IKK-beta = system: T2, IKK-beta; settings: n = 1
# T2 construct: gene IKBKB
# IKK-epsilon = system: T3, IKK-epsilon; settings: n = 1
# T3 construct: gene IKBKE
# INSRR = settings: n = 1
# INSR = settings: n = 1
# IRAK1 = settings: n = 1
# IRAK3 = settings: concentration: 1 μM, replicates: in singlicate; n = 1
# IRAK4 = settings: n = 1
# ITK = settings: n = 1
# [1] = system: JAK1(JH1domain-catalytic); settings: n = 1
# [2] = system: JAK1(JH2domain-pseudokinase); settings: concentration: 1 μM, replicates: in singlicate; n = 1
# [3] = system: JAK2(JH1domain-catalytic); settings: n = 1
# [4] = system: JAK3(JH1domain-catalytic); settings: concentration: 1 μM, replicates: in singlicate; n = 1
# JNK1 = system: T4, JNK1; settings: n = 1
# T4 construct: gene MAPK8
# JNK2 = system: T5, JNK2; settings: n = 1
# T5 construct: gene MAPK9
# JNK3 = system: T6, JNK3; settings: n = 1
# T6 construct: gene MAPK10
# KIT-autoinhibited = settings: n = 1
# [5] = concentration: 1 μM,replicates: in singlicate, 1 µM
# [6] = concentration: 1 μM, replicates: in singlicate
# 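Also: KINOMEscan kinase panel screen.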
smiles,measurement,setting,value
CSc1nn2c(=O)cc(N3CCOCC3)nc2n1Cc1cccc(C(F)(F)F)c1C [GSK2363608],%Inh,HUNK,0%
same,%Inh,ICK; [5],0% and 12%
same,%Inh,IGF1R; [5],0% and 7%
same,%Inh,IKK-alpha; [5],2% and 3%
same,%Inh,IKK-beta; [5],26% and 22%
same,%Inh,IKK-epsilon; [5],0% and 13%
same,%Inh,INSRR; [5],0% and 8%
same,%Inh,INSR; [5],6% and 0%
same,%Inh,IRAK1; [5],5% and 21%
same,%Inh,IRAK3,0%
same,%Inh,IRAK4; [5],12% and 18%
same,%Inh,ITK; [5],2% and 12%
same,%Inh,[1]; [5],13% and 30%
same,%Inh,[2],0%
same,%Inh,[3]; [5],100% and 0%
same,%Inh,[4],0%
same,%Inh,JNK1; [5],2% and 16%
same,%Inh,JNK2; [5],15% and 5%
same,%Inh,JNK3; [5],7% and 3%
same,%Inh,KIT-autoinhibited; [5],2% and 0%
COc1ccc(Nc2nccc(-c3cccc(NC(=O)c4cc5cc(F)ccc5[nH]4)c3)n2)cc1 [GSK1229782],%Inh,HUNK,8%
same,%Inh,ICK; [6],0%
same,%Inh,IGF1R; [6],17%
same,%Inh,IKK-alpha; [6],21%
same,%Inh,IKK-beta; [6],13%
same,%Inh,IKK-epsilon; [6],0%
same,%Inh,INSRR; [6],0%
same,%Inh,INSR; [6],0%
same,%Inh,IRAK1; [6],25%
same,%Inh,IRAK3,42%
same,%Inh,IRAK4; [6],3%
same,%Inh,ITK; [6],23%
same,%Inh,[1]; [6],34%
same,%Inh,[2],0%
same,%Inh,[3]; [6],10%
same,%Inh,[4],0%
same,%Inh,JNK1; [6],28%
same,%Inh,JNK2; [6],34%
same,%Inh,JNK3; [6],15%
same,%Inh,KIT-autoinhibited; [6],0%
Cc1ccc(C(=O)Nc2ccc(Nc3ccnc4cc(-c5ccccn5)ccc34)cc2O)cc1.Cl [GW440146],%Inh,HUNK,23%
same,%Inh,ICK; [6],0%
same,%Inh,IGF1R; [6],18%
same,%Inh,IKK-alpha; [6],0%
same,%Inh,IKK-beta; [6],0%
same,%Inh,IKK-epsilon; [6],16%
same,%Inh,INSRR; [6],0%
same,%Inh,INSR; [6],1%
same,%Inh,IRAK1; [6],28%
same,%Inh,IRAK3,3%
same,%Inh,IRAK4; [6],9%
same,%Inh,ITK; [6],0%
same,%Inh,[1]; [6],16%
same,%Inh,[2],0%
same,%Inh,[3]; [6],5%
same,%Inh,[4],0%
same,%Inh,JNK1; [6],5%
same,%Inh,JNK2; [6],15%
same,%Inh,JNK3; [6],0%
same,%Inh,KIT-autoinhibited; [6],17%
CC1=C(C(=O)Nc2cc3cn[nH]c3cc2F)C(c2ccc(C(F)(F)F)cc2)CC(=O)N1 (stereo not shown) [GSK429286],%Inh,HUNK,20%
same,%Inh,ICK; [6],13%
same,%Inh,IGF1R; [6],0%
same,%Inh,IKK-alpha; [6],0%
same,%Inh,IKK-beta; [6],56%
same,%Inh,IKK-epsilon; [6],5%
same,%Inh,INSRR; [6],0%
same,%Inh,INSR; [6],0%
same,%Inh,IRAK1; [6],31%
same,%Inh,IRAK3,5%
same,%Inh,IRAK4; [6],17%
same,%Inh,ITK; [6],13%
same,%Inh,[1]; [6],40%
same,%Inh,[2],0%
same,%Inh,[3]; [6],62%
same,%Inh,[4],29%
same,%Inh,JNK1; [6],21%
same,%Inh,JNK2; [6],25%
same,%Inh,JNK3; [6],15%
same,%Inh,KIT-autoinhibited; [6],0%
Clc1cc(Cl)cc(Nc2ccnc(Nc3cc(Cl)cc(Cl)c3)n2)c1 [GSK175726],%Inh,HUNK,0%
same,%Inh,ICK; [6],7%
same,%Inh,IGF1R; [6],16%
same,%Inh,IKK-alpha; [6],0%
same,%Inh,IKK-beta; [6],10%
same,%Inh,IKK-epsilon; [6],39%
same,%Inh,INSRR; [6],0%
same,%Inh,INSR; [6],13%
same,%Inh,IRAK1; [6],15%
same,%Inh,IRAK3,2%
same,%Inh,IRAK4; [6],0%
same,%Inh,ITK; [6],4%
same,%Inh,[1]; [6],12%
same,%Inh,[2],0%
same,%Inh,[3]; [6],22%
same,%Inh,[4],0%
same,%Inh,JNK1; [6],2%
same,%Inh,JNK2; [6],0%
same,%Inh,JNK3; [6],0%
same,%Inh,KIT-autoinhibited; [6],3%
COc1ccc(CNC(=O)NC2CCN(c3ccnc(Nc4cc(OC)c(OC)c(OC)c4)n3)C2)cc1 (stereo not shown) [GSK1379748],%Inh,HUNK,3%
same,%Inh,ICK; [6],8%
same,%Inh,IGF1R; [6],0%
same,%Inh,IKK-alpha; [6],0%
same,%Inh,IKK-beta; [6],0%
same,%Inh,IKK-epsilon; [6],20%
same,%Inh,INSRR; [6],0%
same,%Inh,INSR; [6],0%
same,%Inh,IRAK1; [6],63%
same,%Inh,IRAK3,63%
same,%Inh,IRAK4; [6],0%
same,%Inh,ITK; [6],7%
same,%Inh,[1]; [6],0%
same,%Inh,[2],0%
same,%Inh,[3]; [6],87%
same,%Inh,[4],0%
same,%Inh,JNK1; [6],0%
same,%Inh,JNK2; [6],0%
same,%Inh,JNK3; [6],0%
same,%Inh,KIT-autoinhibited; [6],0%
COc1ccccc1CNC(=O)c1cc(C(=O)c2ccccc2C)c[nH]1 [GSK364507],%Inh,HUNK,16%
same,%Inh,ICK; [6],11%
same,%Inh,IGF1R; [6],7%
same,%Inh,IKK-alpha; [6],9%
same,%Inh,IKK-beta; [6],13%
same,%Inh,IKK-epsilon; [6],20%
same,%Inh,INSRR; [6],0%
same,%Inh,INSR; [6],8%
same,%Inh,IRAK1; [6],33%
same,%Inh,IRAK3,0%
same,%Inh,IRAK4; [6],23%
same,%Inh,ITK; [6],16%
same,%Inh,[1]; [6],19%
same,%Inh,[2],0%
same,%Inh,[3]; [6],0%
same,%Inh,[4],0%
same,%Inh,JNK1; [6],45%
same,%Inh,JNK2; [6],9%
same,%Inh,JNK3; [6],16%
same,%Inh,KIT-autoinhibited; [6],0%
Cl.c1ccc(-c2n[nH]cc2-c2ccnc(-c3ccc(CN4CCOCC4)cc3)c2)nc1 [GW776245],%Inh,HUNK,2%
same,%Inh,ICK; [6],0%
same,%Inh,IGF1R; [6],0%
same,%Inh,IKK-alpha; [6],0%
same,%Inh,IKK-beta; [6],0%
same,%Inh,IKK-epsilon; [6],0%
same,%Inh,INSRR; [6],0%
same,%Inh,INSR; [6],0%
same,%Inh,IRAK1; [6],0%
same,%Inh,IRAK3,0%
same,%Inh,IRAK4; [6],0%
same,%Inh,ITK; [6],0%
same,%Inh,[1]; [6],0%
same,%Inh,[2],2%
same,%Inh,[3]; [6],0%
same,%Inh,[4],0%
same,%Inh,JNK1; [6],31%
same,%Inh,JNK2; [6],17%
same,%Inh,JNK3; [6],20%
same,%Inh,KIT-autoinhibited; [6],0%
Nc1nc(-c2nccs2)c(-c2ccnc3ccccc23)s1 [GW693542],%Inh,HUNK,23%
same,%Inh,ICK; [6],0%
same,%Inh,IGF1R; [6],10%
same,%Inh,IKK-alpha; [6],0%
same,%Inh,IKK-beta; [6],9%
same,%Inh,IKK-epsilon; [6],31%
same,%Inh,INSRR; [6],0%
same,%Inh,INSR; [6],0%
same,%Inh,IRAK1; [6],18%
same,%Inh,IRAK3,7%
same,%Inh,IRAK4; [6],16%
same,%Inh,ITK; [6],6%
same,%Inh,[1]; [6],17%
same,%Inh,[2],0%
same,%Inh,[3]; [6],10%
same,%Inh,[4],0%
same,%Inh,JNK1; [6],20%
same,%Inh,JNK2; [6],22%
same,%Inh,JNK3; [6],1%
same,%Inh,KIT-autoinhibited; [6],0%
Fc1cc(Cl)ccc1Nc1ccnc2cc(-c3ccc(CN4CCCCC4)o3)ccc12 [GW560116],%Inh,HUNK,9%
same,%Inh,ICK; [6],0%
same,%Inh,IGF1R; [6],24%
same,%Inh,IKK-alpha; [6],0%
same,%Inh,IKK-beta; [6],0%
same,%Inh,IKK-epsilon; [6],20%
same,%Inh,INSRR; [6],0%
same,%Inh,INSR; [6],0%
same,%Inh,IRAK1; [6],22%
same,%Inh,IRAK3,0%
same,%Inh,IRAK4; [6],0%
same,%Inh,ITK; [6],2%
same,%Inh,[1]; [6],11%
same,%Inh,[2],0%
same,%Inh,[3]; [6],24%
same,%Inh,[4],0%
same,%Inh,JNK1; [6],0%
same,%Inh,JNK2; [6],1%
same,%Inh,JNK3; [6],0%
same,%Inh,KIT-autoinhibited; [6],0%
COc1cc2nccc(Nc3ccc(NC(=O)c4ccc(C)cc4)c(O)c3)c2cc1OC.Cl [GW440132],%Inh,HUNK,28%
same,%Inh,ICK; [6],0%
same,%Inh,IGF1R; [6],0%
same,%Inh,IKK-alpha; [6],0%
same,%Inh,IKK-beta; [6],3%
same,%Inh,IKK-epsilon; [6],0%
same,%Inh,INSRR; [6],0%
same,%Inh,INSR; [6],0%
same,%Inh,IRAK1; [6],0%
same,%Inh,IRAK3,14%
same,%Inh,IRAK4; [6],0%
same,%Inh,ITK; [6],20%
same,%Inh,[1]; [6],12%
same,%Inh,[2],0%
same,%Inh,[3]; [6],0%
same,%Inh,[4],0%
same,%Inh,JNK1; [6],16%
same,%Inh,JNK2; [6],29%
same,%Inh,JNK3; [6],7%
same,%Inh,KIT-autoinhibited; [6],0%

# From paper PMC5540273 (PLoS ONE, 2017)
